The text below walks through data of PubChem BioAssay.

Activity calls are given as the source filed them.

The nature of the assay: cell viability in Huh7 cells, primary screen, cytotoxicity control for HCV replication inhibitor project, CellTiter-Glo luminescence, basal, 48 h (AID 1143).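 Further: Huh7 hepatoma cells carrying a hepatitis C replication reporter with no stimulus; test concentration not given here.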 The conditions noted are these: Huh7 HCV replicon, higher = more signal, called active from +8 up or from −8 down.
On to `O=C1C2C=CC(C(O)c3ccc(B(O)O)cc3)N(Nc3ccccc3)C2C(=O)N1c1ccccc1` (configuration not stated), for which the z-score is -2.7 (inactive).

In the case of `O=C(CCN1CCOCC1)c1cccc(O)c1`, the z-score is -2.97 (inactive). The value for `C=CC[C@]1(C(=O)N2CCOCC2)N=C(c2ccc(OCCCO)cc2)O[C@H]1c1ccccc1` was -2.02 (inactive). Regarding `C=CC(=C)C1=CCO[C@@H]1[C@H]1CCCN1S(=O)(=O)c1ccccc1[N+](=O)[O-]`, the z-score is -0.169 (inactive). Turning to `COc1ccc(C#Cc2ccc3c(c2)[C@]2(C(=O)N3)[C@H](c3ccc(O)cc3)N3[C@H](c4ccccc4)[C@H](c4ccccc4)OC(=O)[C@H]3[C@@H]2C(=O)NC[C@H](O)c2ccccc2)cc1`, the z-score is -3.5 (inactive). The value for `CN1C=C(C(=O)OCCS(C)(=O)=O)C(C(=O)OCCS(C)(=O)=O)=CC(CCCO)=CC1C1CC1` (configuration not stated) was -0.134 (inactive); that for `C=CC[C@@]1(C(=O)NCC(O)CO)N=C(c2ccc(OCCCO)cc2)O[C@@H]1c1ccccc1N=[N+]=[N-]` (some centres not stated) was -4.04 (inactive).
